{"source": "PubChem BioAssay AID1861", "about": "(The Scripps Research Institute Molecular Screening Center, 2009)", "note": "“And” between values parts separate entries of the source, which are not always exact repeats. Identical values can stand only once. About 3,100 (1.1%) of roughly 290,000 compounds were called active. Rule as the data show it: active = inhibition above about 16% (passing the limit was not always enough); inactive = the rest. What follows is part of a selection rich in actives, with near analogues and random picks from the rest. Some compounds were tested as several samples or in several runs, with calls that do not always agree. Where a SMILES comes first, the peptide text is derived from it. [ ]: non-standard residue; d: D form. The star is where a group is joined. ξ: configuration not given here. Cbz = O=C(OCc1ccccc1)*; ξL = CC(C)CC(N)C(=O)O; ξP = O=C(O)C1CCCN1"}
{"target": "Neuropeptides B/W receptor type 1 (Homo sapiens) (UniProt P48145)", "sequence (P48145 whole entry, looked up)": "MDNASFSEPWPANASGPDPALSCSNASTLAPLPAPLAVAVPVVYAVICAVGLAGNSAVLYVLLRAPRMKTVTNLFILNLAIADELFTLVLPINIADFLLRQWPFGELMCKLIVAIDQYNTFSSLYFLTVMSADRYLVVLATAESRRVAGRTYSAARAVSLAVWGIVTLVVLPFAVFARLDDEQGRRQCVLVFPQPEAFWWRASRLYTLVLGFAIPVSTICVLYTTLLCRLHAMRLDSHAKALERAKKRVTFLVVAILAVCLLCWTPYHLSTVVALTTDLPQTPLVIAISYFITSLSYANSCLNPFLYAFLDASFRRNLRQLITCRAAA", "experiment": "blockers of human neuropeptide B/W receptor 1 – cell-based, fluorescence, single concentration, primary screen (AID 1861);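 also: cells stimulated with the agonist NPW; 0% = agonist with vehicle and 100% = vehicle without agonist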", "conditions": "GPR7-expressing cells, fluorescence antagonist assay; at 4.4 µM; stronger effect = higher value"}
{"smiles": "COc1ccc(OC)c(NC(=O)CN(C)CCOc2ccc(Br)cc2)c1", "inhibition": "17.7% (inactive)"}
{"smiles": "COc1cccc(NC(=O)c2ccc(Cn3cc([N+](=O)[O-])cn3)o2)c1", "inhibition": "-2.16% (inactive)"}
{"smiles": "COc1ccccc1N1CC(C(=O)Nc2nnc(SCC(=O)NC(C)C)s2)CC1=O", "note": "(stereo not given)", "inhibition": "-8.06% (inactive)"}
{"smiles": "CCN(CC)CCCNC(=O)c1c(O)c2cc(F)cc3c2n(c1=O)C(C)CC3", "note": "(stereo not given)", "inhibition": "4.5% (inactive)"}
{"smiles": "CCc1nc(Nc2ccc(NC(C)=O)cc2)c2oc3ccccc3c2n1", "inhibition": "-6.65% (inactive)"}
{"smiles": "COc1cccc(-n2c(SCC(=O)c3c[nH]c4ccccc34)nc3ccccc3c2=O)c1", "inhibition": "-11.6% (inactive)"}
{"smiles": "CCCOc1cccc(C(=O)Nc2ccccc2C(=O)N2CCN(C)CC2)c1", "inhibition": "-9.32% (inactive)"}
{"smiles": "COc1ccc(CN(C)C(=O)Cc2ccsc2)c(OC)c1OC", "inhibition": "8.02% (inactive)"}
{"smiles": "Clc1ccc(-c2cc(-c3ccccn3)on2)c(Cl)c1", "inhibition": "-1.76% (inactive)"}
{"smiles": "COc1ccc([N+](=O)[O-])cc1N(CC(O)Cn1nnc2ccccc21)S(=O)(=O)c1ccc(C)cc1", "note": "(stereo not given)", "inhibition": "-11.4% (inactive)"}
{"smiles": "CC1CCCCN1CC(=O)NCc1ccc2c(c1)OCO2", "note": "(stereo not given)", "inhibition": "-3.99% (inactive)"}
{"smiles": "O=C(NCc1ccc2c(c1)OCO2)c1cc(F)c(F)cc1Cl", "inhibition": "-4.33% (inactive)"}
{"smiles": "CC1C(=O)Nc2ccccc2N1C(=O)c1ccc(F)cc1F", "note": "(stereo not given)", "inhibition": "-4.79% (inactive)"}
{"smiles": "CC(=O)N1CCN(c2ccccc2NC(=S)NC(=O)c2cc3ccccc3o2)CC1", "inhibition": "-12.1% (inactive)"}
{"smiles": "CC(=O)Nc1ccc(NC(=O)CSc2nnnn2-c2ccccc2F)cc1", "inhibition": "-7.45% (inactive)"}
{"smiles": "O=C(NCCNc1ccccc1[N+](=O)[O-])c1ccccc1F", "inhibition": "2.99% (inactive)"}
{"smiles": "CN(C)CCOCCOc1ccc(Cl)c2ccccc12", "inhibition": "14.1% (inactive)"}
{"smiles": "Cc1ccc(C(=O)C[n+]2cc(-c3ccccc3)n3c2CCCCC3)cc1", "inhibition": "16.2% (inactive) and 28.1% (active)"}
{"smiles": "Cc1nn(C)cc1S(=O)(=O)N1CCN(c2ccc(F)cc2)CC1", "inhibition": "-4.94% (inactive)"}
{"smiles": "CCc1ccc(OCC2c3cc(OC)c(OC)cc3CCN2C(C)=O)cc1", "note": "(stereo not given)", "inhibition": "45.6% (active)"}
{"smiles": "CCc1nc2ccc(C(=O)N3CCN(c4cccc(Cl)c4)CC3)cc2nc1CC", "inhibition": "-5.19% (inactive)"}
{"smiles": "Cc1ccc(Nc2nnc(SCC(=O)c3cc4ccccc4o3)s2)cc1C", "inhibition": "-6.61% (inactive)"}
{"smiles": "COc1ccccc1N(CC(=O)N/N=C(\\C)c1ccccc1O)S(=O)(=O)c1ccc(C)cc1", "inhibition": "-9.35% (inactive)"}
{"smiles": "Cc1ccc2[nH]cc(CCNC(=O)c3ccc([N+](=O)[O-])cc3)c2c1", "inhibition": "25% (active)"}
{"smiles": "Cc1nn(CC(=O)NCC2CCCO2)c(=O)c2cc3ccccc3n12", "note": "(stereo not given)", "inhibition": "2.04% (inactive)"}
{"smiles": "COc1ccccc1CN1CCN(C(c2ccccc2)c2ccccc2)CC1", "inhibition": "-16.5% (inactive)"}
{"smiles": "COc1ccc(C(=O)NC2CC2)cc1OC1CCN(Cc2cnn(C)c2)CC1", "inhibition": "0.96% (inactive)"}
{"smiles": "CC(C)c1ccc(C(=O)OC2CCOC2=O)cc1", "note": "(stereo not given)", "inhibition": "-10.7% (inactive)"}
{"smiles": "COC(=O)CCC(=O)N1CCCC(CO)(Cc2ccccc2)C1", "note": "(stereo not given)", "inhibition": "-0.55% (inactive)"}
{"smiles": "Cc1cc(-c2ccc(S(=O)(=O)N3CCc4ccccc4C3)s2)on1", "inhibition": "1.59% (inactive)"}
{"smiles": "CCOC(=O)C1Sc2[nH]c(=O)sc2C(c2ccc(Cl)cc2)C1C(=O)OCC", "note": "(stereo not given)", "inhibition": "-3.9% (inactive)"}
{"smiles": "CCN(CC)CCCNC(=O)CCn1nc(-c2ccc(Cl)cc2)ccc1=O", "inhibition": "11% (inactive)"}
{"smiles": "CCn1c(SCc2ccccc2)nc2cc(OC)c(OC)cc2c1=O", "inhibition": "-30.7% (inactive)"}
{"smiles": "COc1ccc(C2CC(c3ccccc3)Nc3ncnn32)cc1", "note": "(stereo not given)", "inhibition": "12.2% (inactive)"}
{"smiles": "CNC(=O)c1sc(Nc2ccc(OCc3ccccc3)cc2)nc1C", "inhibition": "1.33% (inactive)"}
{"smiles": "Cc1nonc1NC(=O)c1oc2ccccc2c1C", "inhibition": "-9.19% (inactive)"}
{"smiles": "COc1ccc(NS(=O)(=O)c2ccc(NC(=S)NC(=O)CC(C)C)cc2)cc1", "inhibition": "24.2% (active)"}
{"smiles": "Cc1cc2nc(SCCN3CCOCC3)[nH]c2cc1C", "inhibition": "3.59% (inactive)"}
{"smiles": "CC(=O)Nc1ccc(CN2CCC(Oc3ccc(C(=O)N4CCCC4)cc3)CC2)cc1", "inhibition": "-2.18% (inactive)"}
{"smiles": "N=c1c2c(-c3ccccc3)c(-c3ccccc3)n(Cc3ccccc3)c2ncn1CCCO", "inhibition": "27.3% (active)"}
{"smiles": "Cc1ccc(NC(=O)C/C(N)=N/O)cc1Cl", "inhibition": "-9.83% (inactive)"}
{"smiles": "COc1ccc(C(=O)CN2C(=O)NC(C)(c3ccc(C)cc3)C2=O)cc1OC", "note": "(stereo not given)", "inhibition": "22.6% (inactive)"}
{"smiles": "Cc1c(CCC(=O)N[C@@H](CC(C)C)C(=O)O)c(=O)oc2c(C)c3oc4c(c3cc12)CCCC4", "inhibition": "-11.3% (inactive)"}
{"smiles": "COc1ccc([N+](=O)[O-])cc1N(CC(O)CN(CC(C)C)CC(C)C)S(=O)(=O)c1ccc(C)cc1", "note": "(stereo not given)", "inhibition": "21.7% (active)"}
{"smiles": "Cc1ccccc1N1CC(C(=O)Nc2ccc3c(c2)OCO3)CC1=O", "note": "(stereo not given)", "inhibition": "-9.07% (inactive)"}
{"smiles": "O=C(NCCCN1CCCCC1)c1ccc2c(c1)NC(=O)C(N1CCOCC1)S2", "note": "(stereo not given)", "inhibition": "-14.1% (inactive)"}
{"smiles": "COc1ccc(NC(=O)C2CCC(CNS(=O)(=O)c3csc(C(N)=O)c3)CC2)cc1OC", "note": "(stereo not given)", "inhibition": "24.1% (active)"}
{"smiles": "COc1ccc(C)cc1NC(=O)Nc1ccccc1SC", "inhibition": "-7.07% (inactive)"}
{"smiles": "Cc1cc(C)cc(N(CC(=O)NC2CCCC2)C(=O)CCC(=O)Nc2nccs2)c1", "inhibition": "4.8% (inactive)"}
{"smiles": "O=C1CCC([N+](=O)[O-])C(c2ccccc2Br)N1", "note": "(stereo not given)", "inhibition": "-13.4% (inactive)"}
{"smiles": "COc1cc(NS(=O)(=O)c2ccc(NC(C)=O)cc2)cc(OC)c1", "inhibition": "-5.8% (inactive)"}
{"smiles": "COc1cccc(CNS(=O)(=O)c2ccc3c(c2)CC(C)N3C(=O)C2CCC2)c1", "note": "(stereo not given)", "inhibition": "17.9% (inactive)"}
{"smiles": "CSc1nc2ccc(NC(=O)c3c(F)cccc3F)cc2s1", "inhibition": "-5.74% (inactive)"}
{"smiles": "O=C(CSCc1ccc([N+](=O)[O-])cc1)NCCSCc1ccccc1", "inhibition": "44.7% (active)"}
{"smiles": "COc1ccc(NC(=O)CSCc2ccc([N+](=O)[O-])cc2)cc1OC", "inhibition": "-12% (inactive)"}
{"smiles": "O=C(Cc1cccs1)NCc1cccc(C(F)(F)F)c1", "inhibition": "5.08% (inactive)"}
{"smiles": "Cc1cccc(NC(=O)CSc2nnc(-c3ccco3)o2)c1", "inhibition": "2.82% (inactive)"}
{"smiles": "CCOc1ccc(N/C(N)=N/c2nc(C)c(C)c(=O)[nH]2)cc1", "inhibition": "6% (inactive)"}
{"smiles": "COc1cc(NC(=O)CN2C(=O)NC(C)(c3ccc(OC(F)F)cc3)C2=O)cc(OC)c1OC", "note": "(stereo not given)", "inhibition": "25.8% (active)"}
{"smiles": "CN(c1ccccc1)S(=O)(=O)c1ccc(C(=O)NCCc2ccccc2)cc1", "inhibition": "23.9% (active)"}
{"smiles": "CC1CC(=O)N(CC(=O)Nc2cccc(Cl)c2)c2ccccc2S1(=O)=O", "note": "(stereo not given)", "inhibition": "0.41% (inactive)"}
{"smiles": "CCc1ccccc1N(CC(=O)NCCSCc1ccco1)S(C)(=O)=O", "inhibition": "-3.47% (inactive)"}
{"smiles": "c1ccc(C2CNCc3c2ccc2ccccc32)cc1", "note": "(stereo not given)", "inhibition": "38.9% (active)"}
{"smiles": "Cc1ccccc1Nc1nnc(SCC(=O)c2cc3ccccc3o2)s1", "inhibition": "28% (active)"}
{"smiles": "COc1cc(OC)c(NC(=O)C2CCCN2C(=O)OCc2ccccc2)cc1Cl", "note": "(stereo not given)", "inhibition": "3.66% (inactive)"}
{"smiles": "COc1cccc(C(=O)NNC(=O)c2cccc(F)c2)c1", "inhibition": "-2.7% (inactive)"}
{"smiles": "COc1ccc2c(CC(=O)N3CCc4cc(OC)c(OC)cc4C3)coc2c1", "inhibition": "20.9% (active)"}
{"smiles": "CCC(=O)Nc1ccc(S(=O)(=O)Nc2c(NC)c3ccccc3oc2=O)cc1", "inhibition": "-6.83% (inactive)"}
{"smiles": "CC(C)CC(NC(=O)C1CCCN1C(=O)[C@@H](C)NC(=O)OCc1ccccc1)C(=O)NCC(N)=O", "note": "(stereo not given in full) (Cbz-[dA][ξP][ξL]G-NH2)", "inhibition": "2.31% (inactive)"}
{"smiles": "c1ccc(-c2cc(-c3nnc4sc(-c5ccccn5)nn34)[nH]n2)cc1", "inhibition": "-17.3% (inactive)"}
{"smiles": "CC(C)CN(C(=O)c1cccc(S(=O)(=O)N2CCCCC2)c1)C1CCS(=O)(=O)C1", "note": "(stereo not given)", "inhibition": "3.39% (inactive)"}
{"smiles": "O=C(COc1ccc(S(=O)(=O)Nc2cccc(C(F)(F)F)c2)cc1)N1CCOCC1", "inhibition": "26.6% (active)"}
{"smiles": "NC(=O)COc1ccccc1C(=O)NC12CC3CC(CC(C3)C1)C2", "inhibition": "-4.36% (inactive)"}
{"smiles": "O=C1OC(OC(=O)c2ccccc2Br)C(N2CCOCC2)=C1Cl", "note": "(stereo not given)", "inhibition": "-8.99% (inactive)"}
{"smiles": "O=C(NCC(=O)N(c1ccccc1)C(C(=O)NCC1CCCO1)c1ccccc1)c1cccs1", "note": "(stereo not given)", "inhibition": "-0.97% (inactive)"}
{"smiles": "CC(C)OCCCNc1ncnc2c1[nH]c1ccc(F)cc12", "inhibition": "26.6% (active)"}
{"smiles": "O=C(NC1CCCC1)C(c1ccco1)N(C(=O)c1csnn1)c1ccccc1", "note": "(stereo not given)", "inhibition": "-7.05% (inactive)"}
{"smiles": "CCc1ccc(NC(=O)Cn2nnc(C(=O)NCc3ccc(OC)cc3)c2N)cc1", "inhibition": "-9.93% (inactive)"}
{"smiles": "Clc1cccc(Cl)c1OCCOCCNCc1ccccc1", "inhibition": "-2.47% (inactive)"}
{"smiles": "N#CC1=C(SCc2ccc(C#N)cc2)N=C(N)C(c2nc(-c3ccccc3)cs2)C12CCCCC2", "note": "(stereo not given)", "inhibition": "28.4% (active)"}
{"smiles": "Cc1cccc(N2CCN(C(=O)c3cc4c(=O)[nH]c5ccccc5c4n3C)CC2)c1C", "inhibition": "-11.3% (inactive)"}
{"smiles": "CS(=O)(=O)N(Cc1nc2sc3c(c2c(=O)[nH]1)CCCC3)C1CCCCC1", "inhibition": "1.34% (inactive)"}
{"smiles": "COc1ccc(C2Nc3ccccc3C(=O)N2c2ccc(F)cc2)cc1Cn1nnc2ccccc21", "note": "(stereo not given)", "inhibition": "-1.83% (inactive)"}
{"smiles": "CCn1c2ccc(F)cc2c2nnc(SCCN3CCOCC3)nc21", "inhibition": "77.2% (active)"}
{"smiles": "O=C(c1ccccc1)N1CCN(C(=O)c2cc3nc(-c4ccccc4)cc(C(F)(F)F)n3n2)CC1", "inhibition": "-7.13% (inactive)"}
{"smiles": "O=C(COC(=O)c1ccccc1SCC(=O)NC1CCCCC1)NC1CCCCC1", "inhibition": "4.41% (inactive)"}
{"smiles": "COc1ccc(CCNS(=O)(=O)c2cc3c(cc2C)NC(=O)CO3)cc1OC", "inhibition": "-11.3% (inactive)"}
{"smiles": "CCN1CCN(c2ccc(S(=O)(=O)N3CCCCC3)cc2NC(=O)Cc2c(Cl)cccc2Cl)CC1", "inhibition": "1.74% (inactive)"}
{"smiles": "COc1cc(C(C(=O)NC2CCCC2)N(Cc2ccccc2)C(=O)c2snc(C(N)=O)c2N)ccc1O", "note": "(stereo not given)", "inhibition": "-10.6% (inactive)"}
{"smiles": "Fc1ccc2[nH]c3c(N4CCSCC4)ncnc3c2c1", "inhibition": "-5.82% (inactive)"}
